This is a sample that favours compounds with a hit; in the whole collection about 7.3% have one here.
FMDV inh – foot and mouth disease virus antiviral activity | FMDV antiviral cell-based qHTS | Potency, µM (series often up to 57.9 µM), without a hit: top-dose activity change, negative = inhibition, hits mostly inhibitors | hit rate 1.2% among 410,000 | AID 1159524; calls by dose curve; tested in HEK293T cells; further: read-out not given here; potency means the concentration at half of the fitted maximal effect; nearly all actives have a fitted effect of over 45% in size
AmpC inh detg – AmpC beta-lactamase inhibition with detergent present | P00811 | AmpC hydrolysis of nitrocefin, absorbance 480 nm, 0.01% Triton | Potency, µM (doses to about 114 µM), for the others: at the highest dose activity change, negative = inhibition, actives largely listed as inhibitors | hit rate 0.041% among 370,000;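 further: potency means the concentration at half of the fitted maximal effect; 0% = no-compound wells and -100% = no-enzyme wells; nearly all actives have a fitted effect of over 25% in size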
Target sequence (P00811 whole entry, looked up): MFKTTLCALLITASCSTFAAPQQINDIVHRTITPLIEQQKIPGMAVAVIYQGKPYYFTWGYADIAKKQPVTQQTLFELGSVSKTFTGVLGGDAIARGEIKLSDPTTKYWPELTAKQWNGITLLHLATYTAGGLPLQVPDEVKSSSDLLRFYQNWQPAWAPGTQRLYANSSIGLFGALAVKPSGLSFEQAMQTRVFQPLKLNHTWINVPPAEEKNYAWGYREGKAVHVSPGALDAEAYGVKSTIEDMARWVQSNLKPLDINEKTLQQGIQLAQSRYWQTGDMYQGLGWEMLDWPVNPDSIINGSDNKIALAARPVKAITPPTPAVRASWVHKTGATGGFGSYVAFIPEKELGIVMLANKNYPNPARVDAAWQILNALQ
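AmpC (5.3 nM in the dispensed reagent) in 20 mM phosphate pH 7.0 with 0.01% (detergent screen) or 0.0001% Triton X-100 was preincubated with compounds for 15 min at room temperature. Nitrocefin was then added from an 800 uM solution, and hydrolysis was followed at 480 nm.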
HCV inh – inhibitors of hepatitis C virus infection. Huh7.5.1 HCVcc-Cre infection, luciferase reporter, 44 h. Potency, µM (series often up to 41.8 µM), for the others: at the highest dose activity change, negative = inhibition, actives largely listed as inhibitors. hit rate 3.4% among 340,000; further: potency means the concentration at half of the fitted maximal effect
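1,000 cells/well; 4 h culture; + compound; + HCVcc-Cre (~0.5 moi); 44 h; luciferase substrate, RT 15 min; read 15 sec.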
AmpC no deterg – inhibitors of E. coli AmpC beta-lactamase without detergent. AmpC nitrocefin hydrolysis, absorbance 480 nm, 0.0001% Triton. Potency, µM (series often up to 57.1 µM), for inactives: top-dose activity change, negative = inhibition, most hits filed as inhibitors. hit rate 0.52% among 330,000;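 further: potency means the concentration at half of the fitted maximal effect; plate controls were no compound for no effect and no enzyme for full effect; nearly all actives have a fitted effect of over 20% in size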
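AmpC (5.3 nM in the dispensed reagent) in 20 mM phosphate pH 7.0 with 0.01% (detergent screen) or 0.0001% Triton X-100 was preincubated with compounds for 15 min at room temperature. Nitrocefin was then added from an 800 uM solution, and hydrolysis was followed at 480 nm.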
HCMV inh – human cytomegalovirus inhibition; HFF cells, HCMV-luciferase reporter, 72 h; hits give low values; activity change, negative = inhibition, % at 57.5 µM; hit rate 4.5% among 410,000; in the data active means activity change below about -60%; inconclusive means no clear call, values can overlap the other calls; inactive means above about -39%
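Steps: HFFs plated, 16 h 37C; compounds added; HCMV-luciferase added to MOI 1 PFU/cell; 72 h 37C; OneGlo reagent, 5 min room temperature; luminescence read, normalized to controls.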
* marks the source's active call; other numbers are inactive results; ? = inconclusive; / = not tested or not shown. Unless noted, the call rests on the fitted dose curve; in most records, active means well fitted curve in the direction sought with a large enough effect; inconclusive means small, poorly fitted or top-dose-only effect, or another doubt; inactive means no such curve, though single readings can be large; an effect the other way counts as inactive or inconclusive. Unless noted, on the % scale 0 is the no-effect control and ±100 the full control effect.

SMILES	FMDV inh	AmpC inh detg	HCV inh	AmpC no deterg	HCMV inh
CC(C)Cn1c(SCC(=O)N2CCc3ccccc3C2)nc2cc(Cl)ccc2c1=O	0%	?	-9%	-16%	-20
Cc1ccc(C(C)C)c(OCC(=O)NNC(=O)Nc2ccccc2)c1	-27%	/	-21%	/	-67*
CCOc1ccc(C2C(C(=O)Nc3ccccc3C)=C(C)Nc3nnnn32)cc1 (stereo not given)	6%	26%	/	/	-14
CCOC(=O)c1ccc(N/C=C\C(=O)c2cccc(OC)c2)cc1	24%	-12%	13%	-27%	43
CC(C)Cn1c(=O)c(C(=O)N/N=C/c2cccc(F)c2)c(O)c2ccccc21	-28%	?	20µM*	-28%	?
O=C1c2ccccc2C(=O)N1CCCC[C@]12Cc3ccccc3C(O1)c1c(c3ccccc3oc1=O)O2	/	?	/	2.8µM*	/
C[C@@H]1CN([C@H](C)CO)S(=O)(=O)c2ccc(C#Cc3cccc(F)c3)cc2O[C@@H]1CN(C)C(=O)CN1CCOCC1	46%	/	/	/	-17
Cc1c(N2C(=O)/C(=C/C3CC=CCC3)SC2=S)c(=O)n(-c2ccccc2)n1C (stereo not given)	18µM*	-7%	1%	-7%	17
Cc1sc(NC(=O)COc2cccc(-n3cnnn3)c2)c(C#N)c1C	3%	?	-23%	-16%	-62*
CC(=O)Nc1ccc(/C=N/NC(=O)c2cc3ccccc3nc2C)cc1	-6%	-9%	16%	9%	-72*
COc1ccccc1CNC(=O)Cn1c(-c2cccs2)cc2cc(F)ccc21	-3%	16%	/	/	-8
CCn1c2ccccc2c2cc(NC(=O)C(C)OC(=O)c3ccc(NC(=O)CC#N)cc3)ccc21 (stereo not given)	-9%	-6%	?	-36%	?
COc1ccc(S(=O)(=O)N2CCC(c3nnc(-c4ccccc4C)o3)CC2)c(OC)c1	-6%	1%	/	/	-34
Cc1ccc(C)c(-c2csc(N/N=C/c3ccco3)n2)c1	-9%	?	13µM*	-53%	?
O=C(NC1CCCCCC1)C1CCN(c2nc3ccccc3o2)CC1	?	-7%	-8%	6%	-74*
CCN(Cc1ccncc1)C(=S)Nc1ccc(Cl)cc1	2%	0%	-21%	-30%	-28
COc1ccccc1NC(=O)CSC1=Nc2ccccc2C2=NC(CCC(=O)NCc3ccco3)C(=O)N12 (stereo not given)	-13%	12%	/	/	-15
Cc1[nH]c2c(C)cccc2c1CCNC(=O)c1cc2ccccc2oc1=O	-27%	-2%	/	/	19
O=C(CN1C(=O)CCSc2ccccc21)N1CCC2(CC1)OCCO2	13%	3%	6%	0.28µM*	17
Cc1nnc(Oc2ccc([N+](=O)[O-])cc2)c2ccccc12	43%	-2%	-2%	-4%	-96*
CC(C)[C@H](NC(=O)c1ccc(Cl)cc1Cl)C(=O)N1CCC[C@H]1C(=O)NCCc1ccccc1Cl	/	/	/	/	-7
O=C(Nc1nnc(-c2ccc3c(c2)CCCC3)o1)c1ccc(Cl)cc1Cl	-17%	?	2%	35µM*	31
COc1ccc(Br)cc1CN(C)C(=O)c1ccc2c(c1)NC(=O)C(C)S2 (stereo not given)	25%	1%	14%	32%	34
COCc1ccc(C(=O)Nc2cccc(S(=O)(=O)N(C)c3ccccc3)c2)cc1	?	/	22µM*	-28%	-96*
CCOC(=O)c1ccoc1CN1CCN(S(=O)(=O)c2ccc(C)c(C)c2)CC1	-23%	/	?	39%	-63*
COc1cc(/C=C2/SC(=S)N(Cc3ccccc3)C2=O)ccc1OCC(=O)O	?	?	-4%	127%	-35
COc1cc(OC)c(OC)cc1CN1CCCC(c2[nH]ncc2-c2cccc(C(F)(F)F)c2)C1 (stereo not given)	-7%	/	/	/	/
COc1cccc2c1C(=O)c1c(O)c3c(c(O)c1C2=O)CC(O)(C(C)=O)CC3OC1CC(O)C(O)C(C)O1 (stereo not given)	-7%	/	?	/	-101*
COc1ccc(OC)c(S(=O)(=O)N2CCC(C(=O)Nc3ccc(C)c(C)c3)CC2)c1	25µM*	?	?	8%	-30
